We go through 24 compounds from PubChem BioAssay (NCATS).

Assay [1] deals with Phospholipid hydroperoxide glutathione peroxidase GPX4 (Homo sapiens) (UniProt P36969). The assay is described as follows: Primary qHTS Assay for Inhibitors of Recombinant Selenoprotein Glutathione Peroxidase 4 (GPX4) (AID 1845192). Also: nearly all actives have a fitted effect of over 65% in size. Also: potency is read from the fitted curve at half-maximal effect. A digest of the protocol:
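Steps: GPX4 plus compound, 30 min RT; add GR/GSH/NADPH master mix; start with cumene hydroperoxide; read 340/450 nm fluorescence at 0 and 15 min. Finals were 200 nM GPX4, 1 mM GSH, 0.5 mM CHP, 0.5 mM NADPH, 100 nM GR.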
For orientation: qHTS replaces the single test concentration by a dilution series.

Assay [2] addresses Luciferin 4-monooxygenase (Photinus pyralis) (UniProt P08659). The assay is described as follows: Primary firefly luciferase (FLuc) qHTS assay for identification of artifact compounds. (AID 1845220). Also: nearly all actives have a fitted effect of over 60% in size. A digest of the protocol: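 Enzymatic FLuc inhibition assay: compounds pre-exposed to luciferin/ATP (10 uM each) for 15 min, then purified P. pyralis enzyme at 10 nM added. Read-out: luminescence at 5 min.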

Assay [3] is described as follows: Primary fluorescence-based thiol-reactive (MSTI) qHTS assay for identification of artifact compounds. (AID 1845221). Also: nearly all actives have a fitted effect of over 65% in size. Also: potency is read from the fitted curve at half-maximal effect. A digest of the protocol: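 A multi-concentration qHTS design tested compounds against 4 uM MSTI, pH 7.4 phosphate-buffered saline. Plates were protected from light for 1 h at room temperature before imaging fluorescence.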
In assay [4] the test system is Nanoluciferase (engineered Oplophorus gracilirostris luciferase). The assay is described as follows: Primary Nanoluciferase (NLuc) qHTS assay for identification of artifact compounds. (AID 1845222).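 Also: NLuc secreted into diluted conditioned medium of S16 cells; series mostly up to about 54 µM.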 A digest of the protocol: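 S16 cell supernatant NLuc, 1:55; cpds qHTS; 15 min RT dark; Nano-Glo substrate 1:100, 5 min; luminescence; Hill fit of % inhibition.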
Assay [5] is described as follows: Primary redox qHTS assay for identification of artifact compounds. (AID 1845223). The procedure, abridged:
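Redox-cycling detection via DTT (250 uM final) oxidation coupled to Amplex Red (25 uM)/HRP (250 mU/mL) in HBSS. 15 min preincubation plus 30 min after DTT, room temperature. Ex/Em 525/598 nm; 4-parameter Hill fit against DMSO and 10 uM DA3003.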

Results filed as inconclusive are left out. The source made the active and inactive calls. Calls follow the shape of the dose curve; as a rule, active = well fitted curve in the direction sought with a large enough effect; inconclusive = small, poorly fitted or top-dose-only effect, or another doubt; inactive = no such curve, though single readings can be large; an effect the other way counts as inactive or inconclusive. *1 amine or outer side, *2 acyl side, *3 side chain or, on linkers, in order; H or OH if unused. Where a SMILES comes first, the peptide text is derived from it. Bridges are numbered along the chain shown (N, C = ends). [ ]: non-standard residue; d: D form. The star is where a group is joined. pTerphenylCO(4''-OnC5H11) = CCCCCOc1ccc(-c2ccc(-c3ccc(C(=O)*)cc3)cc2)cc1; Orn(4R-OH,5R-OH) = O=C([C@H](C[C@@H](O)[C@@H](O)N[*:3])N[*:1])[*:2]; hTyr(3S-OH,4S-OH) = N[C@H](C(=O)O)[C@H](O)[C@@H](O)c1ccc(O)cc1; Pro(3S-OH,4S-Me) = C[C@H]1CN[C@H](C(=O)O)[C@H]1O; Hyp = O=C(O)[C@@H]1C[C@@H](O)CN1

Chain of Phospholipid hydroperoxide glutathione peroxidase GPX4 (Homo sapiens) (P36969 whole entry, looked up): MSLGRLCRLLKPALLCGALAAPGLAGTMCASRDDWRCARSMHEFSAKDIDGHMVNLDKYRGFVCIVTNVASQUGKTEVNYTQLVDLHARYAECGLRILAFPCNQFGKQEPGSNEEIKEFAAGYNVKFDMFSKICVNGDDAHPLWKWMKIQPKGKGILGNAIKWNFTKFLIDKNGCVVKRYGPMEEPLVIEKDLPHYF

For the compound `CN(C)CCC(CSc1ccccc1)Nc1ccc(S(=O)(=O)NC(=O)c2ccc(N3CCN(Cc4ccccc4-c4ccc(Cl)cc4)CC3)cc2)cc1[N+](=O)[O-]` (stereo not drawn), the Potency entry in assay [1], in assay [2], in assay [4] and in assay [5] was “inactive” each time. In addition, in assay [3], the Potency was 2.12 µM (active).
Take `Cn1ncc(Cl)c1-c1cc(C(=O)N[C@H](CN)Cc2ccc(F)c(F)c2)oc1Cl`: the Potency entry in assay [1], in assay [2], in assay [3], in assay [4] and in assay [5] was “inactive” each time.
Consider `Cc1cc(OCCCS(C)(=O)=O)cc(C)c1-c1cccc(COc2ccc(C3=CC(=O)NS3=O)cc2)c1` (stereo not drawn), for which the Potency entry in assay [1], in assay [2], in assay [3], in assay [4] and in assay [5] was “inactive” throughout.
On to `Cc1c(NC(=O)OCC2COCCN2)cn2ncnc(Nc3ccc4c(cnn4Cc4cccc(F)c4)c3)c12` (stereo not drawn), for which the Potency entry in assay [1], in assay [2], in assay [3], in assay [4] and in assay [5] was “inactive” throughout.
Take `CCNC1(C(N)=O)CCN(c2ncnc3c2nc(-c2ccccc2Cl)n3-c2ccc(Cl)cc2)CC1`: the Potency entry in assay [1], in assay [2], in assay [3], in assay [4] and in assay [5] was “inactive” throughout.
In the case of `NC(=O)c1cnc(N[C@@H]2CCCC[C@H]2N)nc1Nc1cccc(-n2nccn2)c1`, the Potency entry in assay [1], in assay [2], in assay [3] and in assay [4] was “inactive” each time.
As to `CC(NC(=O)Cc1cc(F)cc(F)c1)C(=O)NC1C(=O)N(C)c2ccccc2-c2ccccc21` (stereo not drawn), the Potency result in assay [1], in assay [2], in assay [3] and in assay [4] was “inactive” throughout.
As for `COc1cc(F)c(F)c(Nc2ccc(I)cc2F)c1NS(=O)(=O)C1(CC(O)CO)CC1` (stereo not drawn), the Potency entry in assay [1], in assay [2], in assay [3] and in assay [4] was “inactive” in each case.
In the case of `Cc1cc(OCCCS(C)(=O)=O)cc(C)c1-c1cccc(COc2ccc3c(c2)OCC3CC(=O)O)c1` (stereo not drawn), the Potency entry in assay [1], in assay [2], in assay [3], in assay [4] and in assay [5] was “inactive” each time.
With `CC1=C(c2ccc(NC(=O)c3c(F)cccc3F)cc2)CN(c2nccs2)CC1`, the Potency entry in assay [1], in assay [2], in assay [3], in assay [4] and in assay [5] was “inactive” in each case.
As to `O=c1cc(NCCCN[C@@H]2CCOc3c(Br)cc(Br)cc32)[nH]c2ccsc12`, the Potency entry in assay [1], in assay [2], in assay [3], in assay [4] and in assay [5] was “inactive” throughout.
As for `CC(OC1OCCN(Cc2n[nH]c(=O)[nH]2)C1c1ccc(F)cc1)c1cc(C(F)(F)F)cc(C(F)(F)F)c1` (stereo not drawn), the Potency entry in assay [1], in assay [2], in assay [3], in assay [4] and in assay [5] was “inactive” each time.
With `COCC(c1ccc(C(F)(F)F)cc1)N1CCN(C2(C)CCN(C(=O)c3c(C)ncnc3C)CC2)CC1C` (stereo not drawn), the Potency result in assay [1], in assay [2], in assay [3] and in assay [4] was “inactive” throughout.
Regarding `CC(NCCCc1cccc(C(F)(F)F)c1)c1cccc2ccccc12` (stereo not drawn), the Potency entry in assay [1], in assay [2], in assay [3], in assay [4] and in assay [5] was “inactive” throughout.
As for `COC(=O)N1CC2(CC2)C[C@H](C(=O)NO)[C@H]1C(=O)N1CCN(c2ccccc2)CC1`, in assay [1], the Potency result was “inactive”.
For `C/C=C/C=C/C(=O)O[C@@H]1C=C2COC(=O)[C@]2(O)[C@@]2(C)CCCC(C)(C)[C@H]12`, the Potency entry in assay [1], in assay [2], in assay [3], in assay [4] and in assay [5] was “inactive” each time.
Take `CC#CCn1c(N2CCCC(N)C2)nc2c1c(=O)n(Cc1nc(C)c3ccccc3n1)c(=O)n2C` (stereo not drawn): the Potency result in assay [1], in assay [2], in assay [3] and in assay [4] was “inactive” in each case.
Take `CCCCCOc1ccc(-c2ccc(-c3ccc(C(=O)N[C@H]4C[C@@H](O)[C@@H](O)NC(=O)[C@@H]5[C@@H](O)[C@@H](C)CN5C(=O)[C@H]([C@@H](C)O)NC(=O)[C@H]([C@H](O)[C@@H](O)c5ccc(O)cc5)NC(=O)[C@@H]5C[C@@H](O)CN5C(=O)[C@H]([C@@H](C)O)NC4=O)cc3)cc2)cc1` ({pTerphenylCO(4''-OnC5H11)}-[Orn(4R-OH,5R-OH)]T[Hyp][hTyr(3S-OH,4S-OH)]T[Pro(3S-OH,4S-Me)]; lactam 1-C): the Potency result in assay [1], in assay [2], in assay [3], in assay [4] and in assay [5] was “inactive” each time.
Turning to `COc1ccc(C(=O)O[C@H]2C=COC=C3C=C4C(=O)N(C)C(=S)C(=O)N4[C@@H]32)cc1Oc1cc(C=O)ccc1O`, in assay [1], the Potency was 3.13 µM (active). The Potency entry in assay [2], in assay [3], in assay [4] and in assay [5] was “inactive” each time.
Consider `C=C1/C(=C/C=C2\CCC[C@]3(C)[C@@H]([C@H](C)/C=C/[C@H](O)C4CC4)CC[C@@H]23)C[C@@H](O)C[C@@H]1O`, for which the Potency result in assay [1], in assay [2], in assay [3] and in assay [4] was “inactive” throughout.
On to `CC(C)(F)CC(NC(c1ccc(-c2ccc(S(C)(=O)=O)cc2)cc1)C(F)(F)F)C(=O)NC1(C#N)CC1` (stereo not drawn), for which the Potency result in assay [1], in assay [2], in assay [3], in assay [4] and in assay [5] was “inactive” in each case.
As for `O=c1cc(OCc2ccc(F)cc2)ccn1-c1ccc(OCCN2CCCC2)cc1`, the Potency entry in assay [1], in assay [2], in assay [3] and in assay [4] was “inactive” throughout.
For `CCC1C(=O)N(C)c2cnc(Nc3ccc(C(=O)NC4CCN(C)CC4)cc3OC)nc2N1C1CCCC1` (stereo not drawn), the Potency entry in assay [1], in assay [2], in assay [3] and in assay [4] was “inactive” each time.
As for `CC1(NC(=O)c2ccc(C#Cc3cccc(F)c3)cn2)COC1`, the Potency result in assay [1], in assay [2], in assay [3], in assay [4] and in assay [5] was “inactive” each time.
